Hits are enriched below; roughly 3% of the tested compounds scored in any of these assays.
KKLEB cytotox: reduces viability of KKLEB cystic fibrosis airway cells; KKLEB CF airway cells viability, ATPlite luminescence, overnight; active compounds read low; cells stimulated with P. aeruginosa culture filtrate; activity change (cytotoxicity), % at 5 µM; 0.36% of 360,000 active;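 active means corrected activity change at or below -50% at 5 µM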
CF NFkB block: inhibitors of cystic fibrosis induced NF-kB | 0.86% of 360,000 active | KKLEB NF-kB-GFP reporter, PAF-induced, GFP fluorescence overnight | inhibition, % at 5 µM;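 active means at least 50% inhibition at 5 µM, scaled per plate between neutral and stimulator controls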;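 further: PAF is a Pseudomonas aeruginosa culture filtrate used as stimulus; plate controls were PAF-stimulated DMSO wells for no effect and unstimulated DMSO wells for full effect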
HIF-2a block: blocks HIF-2a reporter activity; AID 624352; 0.72% of 360,000 active; 786-0 RCC cells HIF-2a reporter, luciferase luminescence, overnight; inhibition, % at 18.8 µM;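 active means inhibition of the luminescence signal of 40% or more relative to plate controls, in a single-dose primary screen at 18.75 µM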
Peg3 prom inh: inhibitors of Peg3 promoter; HeLa PEG-Prom luciferase reporter, luminescence, overnight; inhibition, % at 20 µM; 1.7% of 360,000 active;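 active means inhibition of at least 50% at 20 µM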
TRPM1 prom inh: reduces MITF-dependent TRPM1 promoter luciferase signal; SK-MEL-5 TRPM1 promoter luciferase, 24 h; inhibition, % at 12.5 µM; 0.83% of 330,000 active; AID 488899;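 active means mean inhibition across replicates of 60% or more, whatever share of single replicates reaches that level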
LMP1 NFkB inh: inhibitors of Epstein-Barr LMP1-induced NF-kappaB reporter; inhibition, % at 12.5 µM; LMP1-induced NF-kappaB luciferase reporter cells, luminescence; 0.69% of 350,000 active; in the data active means inhibition above about 41%;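 further: 0% = neutral control wells and 100% = reference inhibitor control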
Mdm2-MdmX confirm: confirmation of inhibitors of human Mdm2/MdmX interaction, set 2. 99% of 740 active. shares compounds with HIF-2a block. inhibition, % at 8 µM. SaOS-2 split-luciferase Mdm2/MdmX complementation, luminescence. AID 504601;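 active means mean inhibition of the luminescence signal across two replicates at or above 26 percent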
HIF-2a conf: HIF-2a inhibition, single concentration confirmation; shares compounds with HIF-2a block; 786-0 RCC cells, HIF-2a luciferase reporter luminescence, overnight; inhibition, % at 18.8 µM; 56% of 1,800 active;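 active means mean inhibition across four replicates of at least 40 percent at the single tested concentration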
HIF-1a counter: counter-screen for HIF-2a inhibitors: HIF-1a inhibition in MiaPaCa-2 cells; shares compounds with HIF-2a block; MiaPaCa-2 HIF-1a luciferase reporter, desferoxamine, overnight; inhibition, % at 18.8 µM; 72% of 1,800 active;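 active means mean inhibition of the reporter signal across four replicates at the single tested dose of 50% or more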
Starred values were filed as active, the others as inactive; ? = inconclusive; . = no result given.

SMILES	KKLEB cytotox	CF NFkB block	HIF-2a block	Peg3 prom inh	TRPM1 prom inh	LMP1 NFkB inh	Mdm2-MdmX confirm	HIF-2a conf	HIF-1a counter
O=S(=O)(C/C(=C/CO)S(=O)(=O)c1ccccc1)c1ccccc1	-26	99*	87*	95*	78*	93*	102*	98*	105*
CCOC(=O)C1=C(C)NC2=C(C(=O)CC(c3cccs3)C2)C1c1cccs1 (configuration not stated)	-6	16	46*	20	?	-3	.	52*	63*
CSc1ccc(CN2CCC(C)(Oc3ccc(C(C)=O)cc3)C2)cc1 (configuration not stated)	3	-9	-1	5	.	.	.	.	.
COc1ccccc1-c1cc(C(F)(F)F)nc(S(=O)(=O)CCCC(=O)NCc2ccc(F)cc2)n1	-88*	95*	80*	107*	90*	14	103*	71*	102*
Cc1ccc(NC(=O)[C@H](Cc2c[nH]c3ccccc23)NC(=O)[C@@H]2Cc3ccccc3CN2)c(C)c1	-4	-24	-47	-13	.	8	98*	.	.
O=C(Nc1ccccc1)c1cc(C2CCCN(C(=O)C3CC3)C2)on1 (configuration not stated)	0	-1	25	23	.	.	.	.	.
C[C@@H]1CN([C@@H](C)CO)C(=O)CCCn2cc(nn2)CO[C@H]1CN(C)S(=O)(=O)c1ccc(Cl)cc1	-18	-14	7	-12	.	6	.	.	.
COCC(C)n1c(C)cc(C(=O)COC(=O)c2n[nH]c3ccccc23)c1C (configuration not stated)	-5	10	-51	-49	-8	25	.	.	.
Cc1cc(C)n(-c2nc(N(c3ccccc3)c3ccccc3)nc(-n3nc(C)cc3C)n2)n1	-53*	64*	-27	108*	71*	16	103*	.	.
COc1ccccc1N(CC(=O)N1CCN(Cc2ccccc2)CC1)S(=O)(=O)c1ccccc1	-11	16	14	7	.	5	.	.	.
O=[N+]([O-])c1cc(S(=O)(=O)C(F)(F)F)ccc1Sc1nc2ccccc2s1	-38	10	56*	110*	54	6	.	34	101*
COC(=O)COc1ccc(S(=O)(=O)N2CCN(c3ccccc3)CC2)cc1	10	-5	48*	18	-2	0	.	4	-13
O=C(CCl)N(c1ccc(Cl)cc1)c1c[nH]c2ccccc12	-89*	84*	95*	103*	84*	?	103*	96*	107*
O=C(NCc1ccco1)/C(=C/c1cccc(C(F)(F)F)c1)c1nc2ccccc2[nH]1	-17	19	41*	50*	49	-33	.	13	55*
Cc1ccc(N=c2c([N+](=O)[O-])nn(-c3ccc4c(c3)OCCO4)n2O)cc1F	8	-15	70*	33	34	49*	.	84*	94*
CCCn1c2c(c(=N)c3c1CCC3)CCC2	14	-13	12	10	10	-3	.	.	.
CCOC(=O)N1CCN(C(=O)C[C@@H]2C[C@@]3(C(=O)OCC)CCC=C3N(Cc3ccc4c(c3)OCO4)C2=O)CC1	.	.	-1	.	.	.	.	.	.
CC(C)C[C@H]1CN(CCCC[C@H]2CNC(=O)C(=O)N2CC2CCCCC2)C(=O)C(=O)N1CC1CCCCC1	.	.	-8	.	.	.	.	.	.
CCC(=O)Nc1nc(C)c(-c2csc(Nc3ccc(C(=O)O)cc3)n2)s1	4	-1	11	-3	7	1	.	.	.
COc1ccc(/C=N/Nc2ncnc(Cl)c2N)cc1OC	-5	-5	-35	-45	-33	-9	.	.	.

Screens deposited in PubChem by several laboratories.
